Results taken from the supplement of paper PMC10849652.
Of roughly 7,900 targets only a part is listed; those with a hit were picked by preference. About 0.6% of all pairs of compound and target were hits. Unmarked numbers belong to inactive results.

Tests used:
Assay in all cases: log2 fold change, soluble protein after heating vs DMSO (PISA); higher = thermal stabilisation; K562 cells, 10 uM, 30 min; active = over 0.2 and 3.5 SD of the protein, either way, in both replicates (recomputed)
IRAK-1-4 Inhibitor I = compound: C1COCCN1CCN2C3=CC=CC=C3N=C2NC(=O)C4=CC(=CC=C4)[N+](=O)[O-] [IRAK-1-4 Inhibitor I]
In short: (§1)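 K562 cells at 2×10^6 cells/mL were treated with 10 μM compound for 30 min. Aliquots were heated for 3 min across 48°C-58°C, pooled, and extracted in PBS with 0.5% NP-40 at 4°C; soluble protein was the supernatant after 21,000xg for 90 min. Soluble protein was quantified by TMTpro 16plex LC-MS/MS with channel sums equalised, and reported as log2 fold change in thermal stability against DMSO controls, with values from duplicates.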

ibrutinib = compound: C=CC(=O)N1CCC[C@@H](n2nc(-c3ccc(Oc4ccccc4)cc3)c3c(N)ncnc32)C1 [ibrutinib]
In short: as §1

[1] = compound: CC(=O)c1cnc2ccc(-c3cc(Cl)c(O)c(Cl)c3)nc2c1N[C@H]1CC[C@H](CN(C)C)CC1
In short: as §1

ralimetinib = compound: CC(C)(C)Cn1c(N)nc2ccc(-c3[nH]c(C(C)(C)C)nc3-c3ccc(F)cc3)nc21 [ralimetinib]
In short: as §1

[2] = compound: CC(C)(O)CC(=O)NCCn1ccc2ncnc(Nc3ccc(Oc4cccc(C(F)(F)F)c4)c(Cl)c3)c21
In short: as §1

[3] = compound: CC(C)C1=C2N=C(C=C(N2N=C1)NCC3=CC=CC=C3)NCCCCCCN
In short: as §1

[4] = compound: CC(C)C[C@@H](C=O)NC(=O)[C@H](CC(C)C)NC(=O)[C@H](CC(C)C)NC(=O)OCc1ccccc1
In short: as §1

pinometostat = compound: CC(C)N(C[C@H]1O[C@@H](n2cnc3c(N)ncnc32)[C@H](O)[C@@H]1O)[C@H]1C[C@@H](CCc2nc3cc(C(C)(C)C)ccc3[nH]2)C1 [pinometostat]
In short: as §1

[5] = compound: CC1=C(C(CC(=O)N1)C2=CC=C(C=C2)C(F)(F)F)C(=O)NC3=C(C=C4C(=C3)C=NN4)F
In short: as §1

[6] = compound: CC1=C(C2=C(C=C1)C(=O)C3=CC=CC=C3N2CCCN)C
In short: as §1

[7] = compound: CC1=C(C=C(C=C1)NC(=O)C2=CC(=CC=C2)C(C)(C)C#N)NC3=CC4=C(C=C3)N=CN(C4=O)C
In short: as §1

[8] = compound: CC1=C(C=C(C=C1)NC(=O)C2=CC(=CC=C2)N(C)C)NC(=O)C3=CC=C(C=C3)O
In short: as §1

[9] = compound: CC1=CC=C(C=C1)SC2=C3C=C(SC3=CN=C2)C(=O)N
In short: as §1

[10] = compound: CC1=NC(=CC=C1)C2=C(N=C(N2)C(C)(C)C)C3=CC4=NC=CN=C4C=C3
In short: as §1

Nexturastat A = compound: CCCCN(Cc1ccc(C(=O)NO)cc1)C(=O)Nc1ccccc1 [Nexturastat A]
In short: as §1

vemurafenib = compound: CCCS(=O)(=O)Nc1ccc(F)c(C(=O)c2c[nH]c3ncc(-c4ccc(Cl)cc4)cc23)c1F [vemurafenib]
In short: as §1

[11] = compound: CCCS(=O)(=O)Nc1ccc(F)c(C(=O)c2c[nH]c3ncc(Cl)cc23)c1F
In short: as §1

[12] = compound: CCCc1cc(C)[nH]c(=O)c1CNC(=O)c1cc(-c2ccnc(N3CCN(C)CC3)c2)cc2c1cnn2C(C)C
In short: as §1

givinostat = compound: CCN(CC)Cc1ccc2cc(COC(=O)Nc3ccc(C(=O)NO)cc3)ccc2c1 [givinostat]
In short: as §1

barasertib = compound: CCN(CCCOc1ccc2c(Nc3cc(CC(=O)Nc4cccc(F)c4)[nH]n3)ncnc2c1)CCOP(=O)(O)O [barasertib]
In short: as §1

UniProt Q96T76, sequence (Q96T76 whole entry, looked up): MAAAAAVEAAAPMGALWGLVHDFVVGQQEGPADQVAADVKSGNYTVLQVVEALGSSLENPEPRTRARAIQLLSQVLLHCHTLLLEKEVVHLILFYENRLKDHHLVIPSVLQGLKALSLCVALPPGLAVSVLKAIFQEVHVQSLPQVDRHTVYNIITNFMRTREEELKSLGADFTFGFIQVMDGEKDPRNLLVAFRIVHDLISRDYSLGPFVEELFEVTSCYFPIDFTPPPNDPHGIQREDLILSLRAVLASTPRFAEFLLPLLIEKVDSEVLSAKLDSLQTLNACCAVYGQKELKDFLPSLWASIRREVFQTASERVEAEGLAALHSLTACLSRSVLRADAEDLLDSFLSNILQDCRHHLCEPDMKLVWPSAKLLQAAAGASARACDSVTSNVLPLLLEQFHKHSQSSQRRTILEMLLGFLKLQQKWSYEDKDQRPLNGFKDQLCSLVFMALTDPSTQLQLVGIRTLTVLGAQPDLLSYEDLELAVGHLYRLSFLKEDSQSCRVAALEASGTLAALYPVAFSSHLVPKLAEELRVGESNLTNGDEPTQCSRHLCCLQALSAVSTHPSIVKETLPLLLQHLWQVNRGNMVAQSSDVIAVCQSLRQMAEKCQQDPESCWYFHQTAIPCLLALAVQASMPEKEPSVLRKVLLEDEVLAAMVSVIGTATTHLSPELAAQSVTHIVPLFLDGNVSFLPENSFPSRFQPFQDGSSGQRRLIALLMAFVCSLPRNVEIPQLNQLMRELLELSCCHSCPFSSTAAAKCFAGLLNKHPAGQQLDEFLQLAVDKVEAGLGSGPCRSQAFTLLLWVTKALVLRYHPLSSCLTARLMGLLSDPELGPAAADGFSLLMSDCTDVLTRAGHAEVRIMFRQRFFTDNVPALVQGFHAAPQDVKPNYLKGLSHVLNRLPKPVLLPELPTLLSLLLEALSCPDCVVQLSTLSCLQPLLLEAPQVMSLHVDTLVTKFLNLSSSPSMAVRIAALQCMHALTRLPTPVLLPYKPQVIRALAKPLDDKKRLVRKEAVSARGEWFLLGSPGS
UniProt P00846, sequence (P00846 whole entry, looked up): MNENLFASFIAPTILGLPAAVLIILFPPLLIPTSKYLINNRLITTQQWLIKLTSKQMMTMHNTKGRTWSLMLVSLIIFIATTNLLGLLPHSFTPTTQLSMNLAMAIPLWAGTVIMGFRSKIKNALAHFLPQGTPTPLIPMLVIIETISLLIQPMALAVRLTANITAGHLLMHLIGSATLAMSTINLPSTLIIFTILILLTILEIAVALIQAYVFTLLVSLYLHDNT
UniProt P68402, sequence (P68402 whole entry, looked up): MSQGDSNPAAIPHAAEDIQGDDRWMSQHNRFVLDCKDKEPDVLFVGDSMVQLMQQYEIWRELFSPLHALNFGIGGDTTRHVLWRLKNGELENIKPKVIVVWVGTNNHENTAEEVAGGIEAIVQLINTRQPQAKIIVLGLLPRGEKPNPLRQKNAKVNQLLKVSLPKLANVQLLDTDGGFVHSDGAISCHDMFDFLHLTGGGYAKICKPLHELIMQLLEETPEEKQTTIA
UniProt Q14980, sequence (Q14980 whole entry, looked up): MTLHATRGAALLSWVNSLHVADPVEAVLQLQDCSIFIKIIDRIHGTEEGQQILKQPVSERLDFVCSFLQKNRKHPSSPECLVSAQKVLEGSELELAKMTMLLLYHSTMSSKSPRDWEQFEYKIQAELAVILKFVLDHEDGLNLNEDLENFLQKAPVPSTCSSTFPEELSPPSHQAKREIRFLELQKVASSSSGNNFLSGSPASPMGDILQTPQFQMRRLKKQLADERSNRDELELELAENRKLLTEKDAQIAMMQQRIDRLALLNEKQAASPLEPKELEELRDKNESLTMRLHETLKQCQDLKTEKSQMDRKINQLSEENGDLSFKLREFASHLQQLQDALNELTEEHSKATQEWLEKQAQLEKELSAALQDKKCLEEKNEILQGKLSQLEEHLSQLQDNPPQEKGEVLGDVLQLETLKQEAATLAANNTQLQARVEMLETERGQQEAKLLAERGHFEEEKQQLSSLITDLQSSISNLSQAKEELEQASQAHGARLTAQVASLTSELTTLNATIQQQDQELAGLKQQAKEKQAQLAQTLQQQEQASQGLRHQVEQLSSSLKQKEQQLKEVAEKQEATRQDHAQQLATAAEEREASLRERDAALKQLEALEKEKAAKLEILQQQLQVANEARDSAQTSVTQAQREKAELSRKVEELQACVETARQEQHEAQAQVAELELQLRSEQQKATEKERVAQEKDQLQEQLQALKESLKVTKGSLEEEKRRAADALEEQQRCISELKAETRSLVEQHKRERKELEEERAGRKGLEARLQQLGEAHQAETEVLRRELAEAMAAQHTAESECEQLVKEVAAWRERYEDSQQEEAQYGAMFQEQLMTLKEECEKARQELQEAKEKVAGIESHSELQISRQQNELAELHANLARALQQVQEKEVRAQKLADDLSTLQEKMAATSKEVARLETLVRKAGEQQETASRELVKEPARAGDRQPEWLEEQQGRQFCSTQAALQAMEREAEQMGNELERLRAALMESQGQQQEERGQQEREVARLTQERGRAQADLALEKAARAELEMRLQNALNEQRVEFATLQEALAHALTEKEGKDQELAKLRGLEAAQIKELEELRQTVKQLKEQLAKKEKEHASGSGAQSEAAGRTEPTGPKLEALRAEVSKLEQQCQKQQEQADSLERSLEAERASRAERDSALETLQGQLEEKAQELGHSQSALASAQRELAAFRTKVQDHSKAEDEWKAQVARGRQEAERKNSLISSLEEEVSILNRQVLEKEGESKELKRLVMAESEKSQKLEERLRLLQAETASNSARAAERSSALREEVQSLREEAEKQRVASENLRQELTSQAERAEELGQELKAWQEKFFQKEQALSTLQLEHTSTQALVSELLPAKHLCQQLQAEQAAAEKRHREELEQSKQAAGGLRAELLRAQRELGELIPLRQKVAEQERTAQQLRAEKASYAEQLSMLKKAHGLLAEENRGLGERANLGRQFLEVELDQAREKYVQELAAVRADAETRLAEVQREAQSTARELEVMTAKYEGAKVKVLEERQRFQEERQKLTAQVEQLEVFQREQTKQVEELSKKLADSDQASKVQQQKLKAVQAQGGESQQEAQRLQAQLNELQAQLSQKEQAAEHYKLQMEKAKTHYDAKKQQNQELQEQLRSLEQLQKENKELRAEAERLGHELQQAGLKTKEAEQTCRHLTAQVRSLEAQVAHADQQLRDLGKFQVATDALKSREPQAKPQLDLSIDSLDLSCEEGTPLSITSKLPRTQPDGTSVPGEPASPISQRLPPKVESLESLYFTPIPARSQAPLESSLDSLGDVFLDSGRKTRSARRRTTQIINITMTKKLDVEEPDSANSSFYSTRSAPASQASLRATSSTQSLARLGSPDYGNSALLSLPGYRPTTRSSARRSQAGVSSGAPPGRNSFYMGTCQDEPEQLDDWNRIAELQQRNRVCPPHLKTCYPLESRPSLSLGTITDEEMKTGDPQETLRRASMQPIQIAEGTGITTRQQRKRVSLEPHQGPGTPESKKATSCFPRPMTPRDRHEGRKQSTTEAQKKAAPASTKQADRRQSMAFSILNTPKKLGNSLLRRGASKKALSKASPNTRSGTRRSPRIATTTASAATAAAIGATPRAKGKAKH
UniProt Q9HBL8, sequence (Q9HBL8 whole entry, looked up): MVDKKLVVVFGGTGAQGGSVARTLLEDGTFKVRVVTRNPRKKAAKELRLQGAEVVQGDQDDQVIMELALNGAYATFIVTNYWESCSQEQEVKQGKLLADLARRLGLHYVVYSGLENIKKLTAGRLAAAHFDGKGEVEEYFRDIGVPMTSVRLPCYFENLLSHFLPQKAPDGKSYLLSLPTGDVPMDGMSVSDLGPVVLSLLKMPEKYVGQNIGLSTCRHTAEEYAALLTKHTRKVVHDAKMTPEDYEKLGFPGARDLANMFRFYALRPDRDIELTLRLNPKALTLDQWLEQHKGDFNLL
UniProt O00566, sequence (O00566 whole entry, looked up): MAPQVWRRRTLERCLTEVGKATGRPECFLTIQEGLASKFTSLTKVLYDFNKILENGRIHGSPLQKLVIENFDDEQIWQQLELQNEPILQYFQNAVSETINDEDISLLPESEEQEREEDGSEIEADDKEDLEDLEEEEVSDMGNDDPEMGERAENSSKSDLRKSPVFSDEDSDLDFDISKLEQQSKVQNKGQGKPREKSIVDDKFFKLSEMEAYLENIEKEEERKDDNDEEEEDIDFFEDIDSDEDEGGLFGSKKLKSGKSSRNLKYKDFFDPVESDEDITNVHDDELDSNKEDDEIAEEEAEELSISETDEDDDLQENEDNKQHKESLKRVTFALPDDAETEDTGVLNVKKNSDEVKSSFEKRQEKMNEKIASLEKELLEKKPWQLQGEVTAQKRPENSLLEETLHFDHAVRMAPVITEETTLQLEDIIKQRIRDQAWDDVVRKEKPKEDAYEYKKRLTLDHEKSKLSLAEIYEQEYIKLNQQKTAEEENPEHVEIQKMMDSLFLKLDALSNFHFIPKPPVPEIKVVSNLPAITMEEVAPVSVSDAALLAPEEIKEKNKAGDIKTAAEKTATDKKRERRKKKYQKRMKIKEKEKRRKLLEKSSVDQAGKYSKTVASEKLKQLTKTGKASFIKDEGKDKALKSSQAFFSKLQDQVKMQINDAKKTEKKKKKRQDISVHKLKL
UniProt P49914, sequence (P49914 whole entry, looked up): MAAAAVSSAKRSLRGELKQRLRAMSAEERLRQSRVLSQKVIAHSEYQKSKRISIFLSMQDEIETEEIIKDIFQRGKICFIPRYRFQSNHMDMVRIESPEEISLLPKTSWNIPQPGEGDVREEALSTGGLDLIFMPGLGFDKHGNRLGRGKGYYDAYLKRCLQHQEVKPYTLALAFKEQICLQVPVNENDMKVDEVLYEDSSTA
UniProt O75251, sequence (O75251 whole entry, looked up): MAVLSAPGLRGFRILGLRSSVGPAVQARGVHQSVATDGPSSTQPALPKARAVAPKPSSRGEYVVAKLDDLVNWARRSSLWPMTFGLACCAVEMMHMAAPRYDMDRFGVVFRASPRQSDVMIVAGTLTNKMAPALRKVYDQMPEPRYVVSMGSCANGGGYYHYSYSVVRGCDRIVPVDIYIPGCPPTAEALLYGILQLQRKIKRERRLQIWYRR

Target	log2 fold change (IRAK-1-4 Inhibitor I)	log2 fold change (ibrutinib)	log2 fold change [1]	log2 fold change (ralimetinib)	log2 fold change [2]	log2 fold change [3]	log2 fold change [4]	log2 fold change (pinometostat)	log2 fold change [5]	log2 fold change [6]	log2 fold change [7]	log2 fold change [8]	log2 fold change [9]	log2 fold change [10]	log2 fold change (Nexturastat A)	log2 fold change (vemurafenib)	log2 fold change [11]	log2 fold change [12]	log2 fold change (givinostat)	log2 fold change (barasertib)
MMS19 isoform 8 (UniProt Q96T76)	-0.141	-0.029	-0.028	0.078	-0.082	-0.216	0.006	0.084	-0.018	0.011	-0.022	-0.029	0	0.067	0.051	0.047	0.1	0.061	-0.061	0.063
NDUFS7 (UniProt O75251)	0.045	-0.04	-0.016	-0.1	-0.1	-0.086	0.05	-0.03	-0.005	0.043	0.008	0.004	0.017	0.025	-0.019	-0.025	0.028	-0.039	0.113	0.016
MRPS12 (UniProt O15235)	0.05	-0.031	-0.033	-0.017	-0.053	-0.123	0.092	0.111	0.014	-0.224	-0.034	-0.094	0.054	-0.069	0.201	-0.146	0.032	-0.002	0.077	-0.054
MTHFS (UniProt P49914)	-0.003	-0.01	-0.009	-0.09	-0.095	-0.009	0.007	-0.03	-0.044	0.031	0.047	-0.054	-0.01	0.047	-0.005	-0.017	0.01	-0.041	-0.063	0.009
NMRAL1 (UniProt Q9HBL8)	0.058	0.874 (active)	0.467	-0.016	-0.121	0	-0.007	0	-0.257	0.281	1.01 (active)	0.029	0.025	-0.151	-0.138	0.003	-0.074	0.234	0.027	-0.021
MORC3 (UniProt Q14149)	0.021	-0.047	0.023	-0.024	-0.122	-0.051	0.002	-0.026	-0.039	0.595 (active)	-0.02	-0.06	-0.025	0.059	-0.296	0.095	0.032	0.11	-0.193	0.102
PAFAH1B2 (UniProt P68402)	0.013	0.017	-0.016	0.038	-0.436 (active)	0.012	-0.033	0.016	0.027	0.005	0.064	0.005	-0.106	-0.046	-0.157	0.083	-0.135	-0.355	0.042	0.046
NUMB (UniProt P49757)	0.008	-0.05	-0.318 (active)	0.049	-0.062	-0.086	0.053	0.061	0.047	0.079	-0.006	0.018	-0.067	-0.046	0.09	0.026	-0.002	0.004	0.02	-0.01
NUMA1 (UniProt Q14980)	-0.107	-0.051	-0.123	0.149	0.073	-0.173	-0.02	0.202	-0.018	-0.58 (active)	0.03	-0.029	-0.009	-0.073	0.262	0.02	0.005	0.132	0.092	0.005
MT-ATP6 (UniProt P00846)	0	-0.68	-0.178	-0.178	-0.033	-0.06	-0.165	-0.162	-0.218	-0.072	-0.009	0.041	0.008	0.026	-0.133	-0.159	-0.043	-0.014	-0.074	0.567
NOP53 (UniProt Q9NZM5)	-0.209	0.018	0.303	0.212	0.411	0.233	0.089	0.321	-0.016	-1.19 (active)	-0.052	0.005	-0.073	-0.163	0.264	-0.154	-0.147	0.204	0.048	-0.105
MPHOSPH10 (UniProt O00566)	-0.215	-0.022	-0.064	0.144	0.089	-0.071	0.053	0.113	0.021	-0.56	0.052	-0.01	-0.031	-0.079	0.098	-0.041	0.009	0.047	0.087	-0.107
